Among the data in PubChem BioAssay (NCATS) are Potency and outcome values, retold here.

Common to all, as to experiment: qHTS profiling for inhibitors of Plasmodium falciparum proliferation (AID 504749); further: nearly all actives have a fitted effect of over 60% in size
Holding throughout (settings): P. falciparum in erythrocytes, SYBR Green DNA, 72 h; series mostly up to 28.7 µM

For one assay, the system named is CP266. In a few lines: (§1)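 In a 72 h erythrocytic culture (37 C, humidified, 5% CO2) at 2.5% hematocrit and 0.3% starting parasitemia, compounds were tested; SYBR Green I in detergent lysis buffer stained parasite DNA overnight.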
A further assay concerns CP268. Put shortly: as §1
In the next assay the test system is CP269. Put shortly: as §1
The next assay relates to CP286. In a few lines: as §1
A further assay relates to CP291. Put shortly:
as §1

The test system of a further assay is CP297. Put shortly:
as §1

Another assay deals with CP305. Put shortly: as §1
The subject of the next assay is CP315. In a few lines:
as §1

The next assay deals with CP325. Put shortly: as §1
In the next assay the test system is CP329. In a few lines: as §1
The test system of another assay is CP335. In a few lines:
as §1

The next assay deals with DFO2036. In a few lines: as §1
For a further assay, the system named is DIV14. In a few lines: as §1
A further assay deals with DIV17. Put shortly:
as §1

The next assay has as its system DIV30. Put shortly: as §1
A further assay concerns Dd2. Put shortly:
as §1

The test system of another assay is ECU. In a few lines:
as §1

A further assay concerns FAB9. In a few lines:
as §1

The test system of another assay is GB4. In a few lines:
as §1

A further assay concerns HB3. In a few lines: as §1

Records with an inconclusive call do not appear. Active and inactive are the calls of the source. The call rests on the fitted dose curve; in most records, active means well fitted inhibition curve with a large enough effect; inconclusive means small, poorly fitted or top-dose-only effect; inactive means flat fitted curve, though single readings scatter.
Potency means the concentration at half of the fitted maximal effect.

With `CS(=O)(=O)c1ccc(C2=C(c3ccccc3)C(=O)OC2)cc1`, the Potency result in the assay on CP266, in the assay on CP268, in the assay with CP269, with CP286, in the assay on CP291 and in the assay with CP297 was “inactive” throughout. Also, the Potency result in the assay with CP305, with CP315, with CP325, in the assay on CP329, in the assay with CP335 and in the assay with DFO2036 was “inactive” throughout. For the same compound, the Potency result in the assay on DIV14, in the assay with DIV17, in the assay on DIV30, in the assay on Dd2, in the assay on ECU and with GB4 was “inactive” throughout. Moreover, the Potency result with HB3 is “inactive”. Further, in the assay on FAB9, the compound was called inactive.

`NS(=O)(=O)c1cc(Cl)c(Cl)c(S(N)(=O)=O)c1`: the Potency result in the assay with CP266, in the assay with CP268, in the assay on CP269, in the assay on CP286, in the assay on CP291 and in the assay with CP297 was “inactive” throughout. Further, the Potency entry in the assay on CP305, in the assay on CP315, in the assay on CP325, with CP329, in the assay on CP335 and in the assay on DFO2036 was “inactive” throughout. In addition, the Potency entry in the assay with DIV14, with DIV17, in the assay on DIV30, in the assay with Dd2, in the assay with ECU and in the assay on GB4 was “inactive” in each case. The Potency result in the assay with HB3 was “inactive”. For the same compound, the call in the assay with FAB9 was inactive.

For `COc1c(C)c2c(c(O)c1CC=C(C)CCC(=O)OCCN1CCOCC1)C(=O)OC2`, the Potency is 12 µM (active) in the assay with CP266; 12 µM (active) with CP268; 8.49 µM (active) with CP269; 7.08 µM (active) in the assay on CP286; 8.49 µM (active) in the assay on CP291; 12 µM (active) with CP297. For the same compound, the Potency with CP305 is 10.7 µM (active); in the assay on CP315, 13.5 µM (active); in the assay on CP325 it was 10.7 µM (active); in the assay with CP329 it was 7.57 µM (active); in the assay with CP335 it was 8.49 µM (active); in the assay with DFO2036 it was 10 µM (active). Moreover, the Potency in the assay with DIV14 was 13.5 µM (active); in the assay on DIV17, 15.1 µM (active); in the assay with DIV30, 12 µM (active); in the assay on Dd2, 11.2 µM (active); in the assay with ECU it was 10 µM (active); in the assay with GB4 it was 6.75 µM (active). In addition, in the assay on FAB9, the call was inactive.

Regarding `Fc1ccc(C(c2ccc(F)cc2)N2CCN(CC=Cc3ccccc3)CC2)cc1`, the Potency was 13.5 µM (active) in the assay with CP305; 15.1 µM (active) in the assay with CP335; 12 µM (active) in the assay with DIV14; 13.5 µM (active) with DIV17; 16.9 µM (active) in the assay with DIV30; 16.9 µM (active) in the assay with GB4.

Consider `C=C1c2cccc(O)c2C(O)=C2C(=O)[C@@]3(O)C(O)=C(C(N)=O)C(=O)[C@@H](N(C)C)[C@@H]3[C@@H](O)[C@H]12`, for which the Potency entry in the assay with CP266, with CP268, in the assay on CP269, in the assay with CP291, with CP297 and in the assay with CP305 was “inactive” each time. The Potency entry in the assay on CP315, in the assay with CP325, in the assay on CP329, in the assay with DFO2036, with DIV14 and with DIV17 was “inactive” in each case. Also, the Potency entry in the assay on DIV30, in the assay on ECU and with GB4 was “inactive” in each case. In addition, in the assay with Dd2, the Potency is 1.78 µM (active). In addition, in the assay on FAB9, the compound was classed as inactive.

For the compound `O=C1C(CCC(O)c2ccc(F)cc2)C(c2ccc(O)cc2)N1c1ccc(F)cc1` (centres undefined), the Potency entry in the assay with CP266, with CP268, with CP269, in the assay on CP286, with CP291 and in the assay with CP297 was “inactive” each time. The Potency entry in the assay on CP305, with CP315, in the assay with CP325, in the assay with CP329, in the assay on CP335 and in the assay with DFO2036 was “inactive” each time. In addition, the Potency result in the assay on DIV14, with DIV17, with DIV30, in the assay on Dd2, in the assay on ECU and with GB4 was “inactive” throughout. For the same compound, the Potency entry in the assay with HB3 was “inactive”. In the assay on FAB9, the result was inactive.

Consider `COc1cc2c(cc1OC)CC(=O)N(CCCN(C)C[C@H]1Cc3cc(OC)c(OC)cc31)CC2`, for which the Potency result with CP266, in the assay with CP268, with CP269, in the assay on CP286, in the assay on CP291 and in the assay with CP297 was “inactive” throughout. For the same compound, the Potency result with CP305, with CP315, with CP325, with CP329, with CP335 and with DFO2036 was “inactive” throughout. Moreover, the Potency entry with Dd2, with ECU, in the assay on GB4 and with HB3 was “inactive” throughout. Also, the outcome in the assay on FAB9 was inactive.

In the case of `CN1CC(=O)N2C(Cc3c([nH]c4ccccc34)[C@H]2c2ccc3c(c2)OCO3)C1=O` (some centres undefined), the Potency result in the assay on CP266, in the assay on CP268, in the assay with CP269, in the assay with CP286, with CP291 and in the assay with CP297 was “inactive” throughout. Besides, the Potency entry with CP305, in the assay on CP315, in the assay on CP325, in the assay on CP329, in the assay with CP335 and in the assay on DFO2036 was “inactive” in each case. In addition, the Potency entry with DIV30, in the assay on Dd2, in the assay with ECU, in the assay on GB4 and with HB3 was “inactive” each time. The result in the assay on FAB9 was inactive.

On to `CN1CCN2c3ncccc3Cc3ccccc3C2C1` (centres undefined), for which the Potency result with CP266, in the assay on CP268, with CP269, with CP286, with CP297 and in the assay with CP305 was “inactive” throughout. In addition, the Potency entry in the assay with CP315, in the assay on CP325, in the assay on CP329, with DFO2036, with DIV30 and in the assay with ECU was “inactive” throughout. The Potency entry in the assay with HB3 was “inactive”. Moreover, the result in the assay with FAB9 was inactive.

For `O=C(O)c1nc(=O)[nH]c(=O)[nH]1`, the Potency entry in the assay with CP266, in the assay with CP268, in the assay on CP269, in the assay on CP286, in the assay with CP291 and in the assay with CP297 was “inactive” throughout. For the same compound, the Potency entry in the assay with CP305, in the assay with CP325, in the assay on CP329, with DFO2036, with DIV14 and in the assay with DIV17 was “inactive” each time. The Potency result with DIV30, with Dd2, with ECU, in the assay on GB4 and in the assay with HB3 was “inactive” throughout. Also, the call with FAB9 was inactive.

With `N#Cc1c(N(CC(=O)O)CC(=O)O)sc(C(=O)O)c1CC(=O)O`, the Potency entry in the assay with CP266, with CP268, in the assay on CP269, in the assay with CP286, in the assay with CP291 and in the assay with CP297 was “inactive” each time. The Potency result in the assay on CP305, in the assay with CP315, with CP325, in the assay with CP329, in the assay on CP335 and in the assay on DFO2036 was “inactive” throughout. In addition, the Potency entry with DIV14, with DIV17, in the assay on DIV30, in the assay with Dd2, with ECU and in the assay on GB4 was “inactive” in each case. In addition, the Potency result with HB3 is “inactive”. The outcome in the assay with FAB9 was inactive.

In the case of `N#CC(c1ccc(Cl)cc1)c1c(Cl)cc(-n2ncc(=O)[nH]c2=O)cc1Cl` (centres undefined), the Potency entry with CP266, in the assay with CP268, in the assay on CP269, in the assay on CP286, in the assay on CP291 and in the assay on CP297 was “inactive” throughout. Further, the Potency entry with CP305, in the assay on CP315, with CP325, in the assay with CP329, in the assay with CP335 and in the assay on DFO2036 was “inactive” each time. The Potency result with DIV30, with Dd2, in the assay on ECU, in the assay on GB4 and in the assay on HB3 was “inactive” each time. Also, the compound was called inactive with FAB9.

As to `CC(C)CN(C[C@@H](O)[C@H](Cc1ccccc1)NC(=O)O[C@H]1CO[C@H]2OCC[C@H]21)S(=O)(=O)c1ccc(N)cc1`, the Potency entry in the assay on CP266, in the assay on CP268, in the assay with CP269, in the assay on CP286, in the assay on CP291 and with CP297 was “inactive” in each case. Further, the Potency result with CP305, in the assay on CP315, in the assay on CP325, in the assay on CP329, in the assay on CP335 and in the assay on DFO2036 was “inactive” each time. Moreover, the Potency entry in the assay on Dd2, in the assay on ECU, in the assay on GB4 and with HB3 was “inactive” in each case. For the same compound, the compound was called inactive with FAB9.

On to `Cc1cc2nc3c(=O)[nH]c(=O)nc-3n(CC(O)C(O)C(O)CO)c2cc1C` (centres undefined), for which the Potency entry with CP266, in the assay with CP268, with CP269, in the assay with CP286, with CP291 and in the assay on CP297 was “inactive” in each case. Also, the Potency entry in the assay with CP305, in the assay on CP315, in the assay on CP325, in the assay with CP329, with CP335 and with DFO2036 was “inactive” in each case. Further, the Potency entry in the assay on DIV30, in the assay on Dd2, in the assay on ECU and in the assay with HB3 was “inactive” each time. In addition, in the assay with FAB9, the compound was called inactive.

On to `Clc1ccc(COC(Cn2ccnc2)c2ccc(Cl)cc2Cl)c(Cl)c1` (centres undefined), for which the Potency was 4.05 µM (active) in the assay on CP297; 5.1 µM (active) in the assay with CP325; 3.16 µM (active) with DFO2036; 2.28 µM (active) in the assay on DIV14; 3.61 µM (active) in the assay with DIV17; 5.73 µM (active) in the assay on DIV30. Besides, the Potency in the assay with ECU is 1.26 µM (active); in the assay on GB4 it was 5.1 µM (active); with HB3 it was 3.55 µM (active).

As for `COc1ccnc(CS(=O)c2nc3ccc(OC(F)F)cc3[nH]2)c1OC` (centres undefined), the Potency result with CP266, with CP268, with CP269, with CP286, with CP291 and with CP297 was “inactive” each time. The Potency result in the assay on CP305, with CP315, in the assay with CP325, with CP329, with CP335 and with DFO2036 was “inactive” throughout. In addition, the Potency entry in the assay with DIV14, in the assay on DIV17, in the assay on Dd2, with ECU, in the assay on GB4 and with HB3 was “inactive” in each case. For the same compound, in the assay with FAB9, the result was inactive.
